BoNT-A LC inh2 = blocks Botulinum neurotoxin A light chain protease; multiplex microsphere protease substrate cleavage, flow cytometry; inhibition, % at 10 µM; 0.17% of 360,000 active; further: plate controls were buffer without enzyme for full effect and enzyme alone for no effect
Autofluor counter = flagged as autofluorescent in microsphere protease counterscreen. 3.1% of 360,000 active. fluorescence intensity (concentration not given with the values). compound autofluorescence counterscreen, microsphere flow cytometry; stronger effect = higher value; in the data active means fluorescence intensity above about 16000; inconclusive means no clear call, values can overlap the other calls
TcdB GH inh = TcdB glycohydrolase inhibition; P18177; TcdB glycohydrolase enzymatic assay, plate reader; inhibition, % at 9.99 µM; 0.24% of 350,000 active; in the data active means inhibition above about 10%
BoNT-F LC inh = BoNT F light chain protease inhibition. AID 588497. inhibition, % at 10 µM. 0.22% of 360,000 active. Multiplex microsphere protease cleavage assay, flow cytometry; in the data active means inhibition above about 35%, passing the limit was not always enough; inconclusive means no clear call, values can overlap the other calls; further: plate controls were buffer without enzyme for full effect and enzyme alone for no effect
Anthrax LF prot = inhibitors of Bacillus anthracis lethal factor protease; P15917; multiplex microsphere protease cleavage assay, LF; inhibition, % at 10 µM; 0.12% of 360,000 active; AID 588501; further: plate controls were buffer without enzyme for full effect and enzyme alone for no effect
Starred values were filed as active, the others as inactive. The sample as a whole holds a higher share of hits than the screen did. Unless noted, no stated cut-off is given here; in the data, active means inhibition above about 30%; inconclusive means no clear call, values can overlap the other calls; inactive means below that.

COc1cccc(CNCC(O)(c2ccc(Cl)cc2)c2ccc(Cl)cc2)c1 was read as BoNT-A LC inh2 -0.3, Autofluor counter 23322*, BoNT-F LC inh -12.2 and Anthrax LF prot -3.3.
Screening COc1ccc(-c2n[nH]c(C)c2-c2cnn(-c3ccccc3)c2)c(O)c1 returned BoNT-A LC inh2 inconclusive, Autofluor counter 19850*, BoNT-F LC inh -0.4 and Anthrax LF prot 0.3.
COCCNCc1ccccc1 was read as BoNT-A LC inh2 -2.7, Autofluor counter 24425*, TcdB GH inh 0.6, BoNT-F LC inh -3.8 and Anthrax LF prot 0.1.
Cc1cccc(C(=O)Nc2sc(C)c(-c3ccccc3)c2C#N)c1 was read as BoNT-A LC inh2 0.5, Autofluor counter 2262, BoNT-F LC inh -4.6 and Anthrax LF prot -2.5.
For Cc1ccc(OCC(=O)N/N=C2\CCOc3c(C)cccc32)cc1 the results were BoNT-A LC inh2 1.5, Autofluor counter 22762*, TcdB GH inh 0.1, BoNT-F LC inh -0.7 and Anthrax LF prot -0.3.
`COc1ccc(CCNC(=O)c2ccc(S(=O)(=O)N(C)c3ccccc3)cc2)cc1OC` gave BoNT-A LC inh2 0.4, Autofluor counter 5759, TcdB GH inh 4.0, BoNT-F LC inh 13.1 and Anthrax LF prot 0.9.
Screening CSc1nsc(SCC(=O)Nc2ccccc2)n1 returned BoNT-A LC inh2 -0.9, Autofluor counter 3479, TcdB GH inh -0.6, BoNT-F LC inh 3.4 and Anthrax LF prot -6.5.
`O=C(CSc1nccc(=O)[nH]1)Nc1ccc(F)c(Cl)c1` gave BoNT-A LC inh2 inconclusive, Autofluor counter 24003*, TcdB GH inh -0.8, BoNT-F LC inh -0.4 and Anthrax LF prot -0.1.
Screening Cc1ccccc1NC(=S)N(C)C1(c2ccccc2Cl)CCCCC1=O (stereo unspecified) returned BoNT-A LC inh2 1.8, Autofluor counter 23061*, BoNT-F LC inh 0.1 and Anthrax LF prot -0.6.
For CCC(NC(=O)OC(C)(C)C)C(=O)Oc1ccc2c3c(c(=O)oc2c1)CCC3 (stereo unspecified) the results were BoNT-A LC inh2 -1.3, Autofluor counter 17288*, BoNT-F LC inh -3.6 and Anthrax LF prot -4.7.
Screening COc1ccc2c3c(n(C)c2c1)[C@@H](CO)N(S(C)(=O)=O)CC31CN(C(=O)C2CCC2)C1 returned TcdB GH inh 0.6.
`CO[C@H]1CN(C)C(=O)c2ccc(NS(C)(=O)=O)cc2OC[C@@H](C)NC[C@@H]1C` gave TcdB GH inh -0.3.
COc1cc(C2c3cc4c(cc3OC(N3CCCCC3)C2C)OCO4)cc(OC)c1O (stereo unspecified) was read as BoNT-A LC inh2 -0.6, Autofluor counter 3410, TcdB GH inh -13.0, BoNT-F LC inh -1.5 and Anthrax LF prot 4.4.
For CC(=O)Nc1ccc2oc(-c3cc(F)c(F)cc3Cl)nc2c1 the results were BoNT-A LC inh2 0.6, Autofluor counter 3946, BoNT-F LC inh 6.1 and Anthrax LF prot 3.0.
CS(=O)(=O)N1N=C(c2ccc(Br)cc2)CC1c1ccc2c(c1)OCO2 (stereo unspecified) was read as BoNT-A LC inh2 3.6, Autofluor counter 25156*, BoNT-F LC inh 3.1 and Anthrax LF prot 1.3.
Screening C[C@@H]1CCCCO[C@H](CN(C)C(=O)c2ccccc2)[C@@H](C)CN([C@@H](C)CO)C(=O)c2cc(NC(=O)Nc3cccc4ccccc34)ccc2O1 returned TcdB GH inh -0.6.
Cc1ccccc1OCC(=O)N/N=C1\CCOc2c(C)cccc21 was read as BoNT-A LC inh2 -1.4, Autofluor counter 20512*, TcdB GH inh 0.1, BoNT-F LC inh 0.4 and Anthrax LF prot -0.1.
`C[C@@H]1CCCCO[C@@H](CN(C)CC2CCCCC2)[C@@H](C)CN([C@@H](C)CO)C(=O)c2cc(NC(=O)C3CCCCC3)ccc2O1` gave TcdB GH inh -3.7.
For NC(=O)NC(=O)CSc1nc(C2CCCCC2)n(-c2ccccc2)n1 the results were BoNT-A LC inh2 -0.1, Autofluor counter 2442, TcdB GH inh 0.5, BoNT-F LC inh 3.8 and Anthrax LF prot 0.1.
Screening O=C(Cc1ccncc1)NCC[C@H]1CC[C@H](NC(=O)Nc2ccc(Cl)cc2)[C@@H](CO)O1 returned TcdB GH inh 0.3.
For Cc1noc(C)c1NC(=O)N[C@@H]1C=C[C@H](CC(=O)NCCCN(C)C)O[C@@H]1CO the results were TcdB GH inh 0.1.
Cc1cccc(NC(=O)C23CCC(C)(C(=O)O2)C3(C)C)c1 (stereo unspecified) was read as BoNT-A LC inh2 0.1, Autofluor counter 1946, TcdB GH inh 1.0, BoNT-F LC inh -7.3 and Anthrax LF prot -2.4.
`Cc1ccccc1COc1ccc2oc(C)c(C(=O)O)c2c1` gave BoNT-A LC inh2 0.3, Autofluor counter 5268, TcdB GH inh 11.6*, BoNT-F LC inh -14.6 and Anthrax LF prot -2.0.
`Cc1cccc(CN2CCN(c3ncccn3)CC2)c1` gave BoNT-A LC inh2 0.5, Autofluor counter 4222, TcdB GH inh 13.1*, BoNT-F LC inh inconclusive and Anthrax LF prot -0.3.
`CCCNC(=O)C[C@@H]1CC[C@@H]2[C@@H](COc3ccc(NC(=O)c4cccc(F)c4)cc3C(=O)N2C)O1` gave TcdB GH inh -0.4.
For COc1ccc(CN(C)C[C@@H]2Oc3ccc(NC(=O)CCN4CCOCC4)cc3CC(=O)N([C@@H](C)CO)C[C@H]2C)cc1 the results were TcdB GH inh -0.2.
CCc1ccccc1NC(=S)N(Cc1ccc(C(=O)O)cc1)Cc1ccc(OC)c(OC)c1 was read as BoNT-A LC inh2 -1.2, Autofluor counter 3332, TcdB GH inh 13.2*, BoNT-F LC inh -7.2 and Anthrax LF prot -3.5.
For CCC(=O)Nc1ccc2c(c1)C(=O)N(C)[C@H]1CC[C@@H](CC(=O)NCCN3CCCCC3)O[C@@H]1CO2 the results were TcdB GH inh -0.7.
CO[C@@H]1CN(C)C(=O)c2cc(NC(=O)C3CC3)ccc2OC[C@@H](C)N(C(=O)CN(C)C)C[C@@H]1C was read as TcdB GH inh -1.2.
`O=c1cc(O)n(-c2ccccc2)c(=S)[nH]1` gave BoNT-A LC inh2 1.4, Autofluor counter 2651, BoNT-F LC inh inconclusive and Anthrax LF prot 5.8.
Screening COc1ccc(NC(=O)N(C)C[C@H]2Oc3ccc(NC(=O)NC4CCCCC4)cc3CC(=O)N([C@H](C)CO)C[C@@H]2C)cc1 returned TcdB GH inh -0.7.
`Cn1c(=O)oc2cc(S(=O)(=O)NCCC(=O)NC3CCCc4ccccc43)ccc21` (stereo unspecified) gave BoNT-A LC inh2 -1.0, Autofluor counter 20326*, TcdB GH inh 0.6, BoNT-F LC inh -1.6 and Anthrax LF prot -2.8.
For CCN(CC)CCCNS(=O)(=O)c1ccc(OC)cc1 the results were BoNT-A LC inh2 inconclusive, Autofluor counter 17061*, BoNT-F LC inh -3.5 and Anthrax LF prot -1.4.
`Cc1cccc(S(=O)(=O)c2c(N)n(/N=C/c3ccco3)c3nc4ccccc4nc23)c1` gave BoNT-A LC inh2 2.6, Autofluor counter 22583*, BoNT-F LC inh 4.7 and Anthrax LF prot -1.3.
